Each structure is given as a SMILES string. About 950 (40%) of roughly 2,400 compounds were called active.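 The calls were made as follows: active = thallium flux ratio, averaged over three wells, more than 5 SD below the buffer control mean; inactive = the rest.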 Not all results are given here.

The test can be described thus: thallium flux inhibition in non-induced cells, primary screen, counter-screen for KCNK3 inhibitor project, cell-based, non-induced KCNK3 line, FluxOR thallium, triplicate (AID 651747).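 Also: host cells are CHO cells without KCNK3 induction.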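 As to thallium flux ratio (lower = more inhibition): ratio is peak minus trough fluorescence over baseline then normalized to buffer controls.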 Conditions: non-induced KCNK3 parental cells, at 10 µM; hits give low values.
Turning to `C=CCc1cc(S(=O)(=O)c2ccc(O)c(CC=C)c2)ccc1O`, the thallium flux ratio (lower = more inhibition) was 0.155 (active).
Next, `CC(=O)N(C1=C(Cl)C(=O)c2ccccc2C1=O)c1ccc(C(=O)O)cc1`: 0.11 (active); `Cc1c(C(=O)N2CCCc3ccccc32)sc2nc(-c3ccccc3)cn12`: “inactive”.
Next, `CS/C(=C\C(=O)c1ccco1)Nc1ccccc1Cl`: 0.154 (active); `Cc1cccc(-c2nc3ccc(C(=O)NCCN4CCN(C)CC4)cc3nc2-c2cccc(C)c2)c1`: 0.106 (active); `Cc1nc(N2CCN(c3ccccn3)CC2)c2c(C)c(C(=O)Nc3ccc(F)c(Cl)c3)sc2n1`: “inactive”.
As for `O=C(N/N=C/c1cccc(OCc2ccccc2)c1)c1ccc(Br)o1`, the entry is “inactive”; as for `O=C(NCCc1ccccc1)c1ccc2c(c1)N(Cc1ccccc1)CCS2`, 0.16 (active); as for `CC(C)CCNC(=O)C(C)N(C(=O)Cn1nnc(-c2ccc(F)cc2)n1)C1CCCC1` (stereo not given), “inactive”.
`CSc1nnc2c(n1)OC(c1ccsc1)N(C(C)=O)c1ccccc1-2` (stereo not given): the thallium flux ratio (lower = more inhibition) entry was “inactive”.
Next, `Cc1cccc2cc(CN(Cc3nnnn3Cc3ccccc3)C3CCCC3)c(=O)[nH]c12`: 0.139 (active); `O=C(CSc1nc(Nc2ccccc2)nc(N2CCOCC2)n1)Nc1cc(Cl)ccc1O`: 0.137 (active); `CC(Sc1nc2ccccc2c(=O)n1Cc1ccco1)C(=O)c1ccccc1` (stereo not given): “inactive”.
For the compound `Cc1ccc(NC(=O)c2cc([N+](=O)[O-])ccc2Cl)c(O)c1`, the thallium flux ratio (lower = more inhibition) entry is “inactive”.
In the case of `CSCc1cc(N(C)C)nc(SCc2ccc(Cl)cc2Cl)n1`, the thallium flux ratio (lower = more inhibition) is 0.15 (active).
As for `COc1cc(C(=O)Nc2oc(-c3ccccc3)c(-c3ccccc3)c2C#N)cc(OC)c1OC`, the entry is “inactive”; as for `CCc1cc(C(c2ccccc2OC)N2CCOCC2)c(NC(=O)c2ccccc2)s1` (stereo not given), “inactive”; as for `COc1ccc(CN(C)C(=O)c2cc(-c3ccc(C)cc3C)nc3ccccc23)c(OC)c1OC`, 0.111 (active).
Next, `O=C(c1cc(-c2ccc(O)cc2)on1)N1CCCc2ccccc21`: “inactive”; `COc1cccc(NC(=S)N(CCc2c(C)[nH]c3ccccc23)Cc2ccco2)c1`: 0.153 (active).
Turning to `CC(=O)N1CCCc2cc(S(=O)(=O)N3CCCC(C(=O)N4CCN(c5cccc(Cl)c5)CC4)C3)ccc21` (stereo not given), the thallium flux ratio (lower = more inhibition) result is “inactive”.
`CC(C)c1ccccc1OCC(O)CN(CC(O)COc1cccc2ccccc12)C(C)C` (stereo not given): the thallium flux ratio (lower = more inhibition) entry is “inactive”.
As for `N#Cc1cccc(NC(=O)COC(=O)c2ccccc2C(=O)c2ccc(Cl)c([N+](=O)[O-])c2)c1`, the figure is 0.153 (active).
As for `N#Cc1ccc(S(=O)(=O)NCC(=O)OCC(=O)NCCc2ccccc2)cc1`, the entry is “inactive”.
Next, `COc1cccc(CNc2nc(C(F)(F)F)nc3ccccc23)c1`: 0.111 (active); `[O-][n+]1ccc(OCc2ccccc2)cc1`: “inactive”.
Consider `C=CCSc1nnc(N2C(=O)C(O)=C(C(=O)c3ccco3)C2c2ccc(F)cc2)s1` (stereo not given), for which the thallium flux ratio (lower = more inhibition) is 0.101 (active).
As for `Cc1cc(C)c(S(=O)(=O)c2ccccc2)c(OC(=O)c2c(F)cccc2Cl)n1`, the entry is “inactive”; as for `O=C(Nn1c(SCc2ccc([N+](=O)[O-])cc2)nc2ccccc2c1=O)c1ccc(F)cc1`, 0.136 (active).
Next, `COc1ccc(C2Nc3ccccc3C(=O)N2Cc2ccccc2)cc1Cn1nnc2ccccc21` (stereo not given): 0.144 (active).
As to `CCCCCCCCCCOC(=O)Cn1c(COc2cccc(OC)c2)[n+](C)c2ccccc21`, the thallium flux ratio (lower = more inhibition) entry was “inactive”.
Next, `COc1ccc(CCNC(=O)c2ccccc2OCc2ccccc2)cc1`: 0.153 (active); `O=C1c2ccccc2C2=Nc3ccccc3SC(c3ccccc3F)C12` (stereo not given): 0.125 (active).
Consider `COc1ccc([N+](=O)[O-])cc1-c1nc2ccccc2nc1-c1ccccc1`, for which the thallium flux ratio (lower = more inhibition) was 0.129 (active).
With `COc1ccc(CC(=O)Nc2nc(-c3ccc(F)c(F)c3)cs2)cc1OC`, the thallium flux ratio (lower = more inhibition) was 0.102 (active).
Next, `COc1ccc(C(C)=O)cc1COc1ccc(Cl)c(C)c1`: 0.158 (active); `Cc1ccc(NC(=S)N2CCCC(c3ccccc3)=N2)cc1`: “inactive”.
Next, `Cc1cccc(N(Cc2ccccc2)C(=O)c2ccccc2F)c1`: “inactive”; `Cc1ccc(NC(=O)COC(=O)CNC(=O)c2ccc(Cl)cc2Cl)cc1S(=O)(=O)N1CCOCC1`: “inactive”; `c1ccc2c(NC3C4CC5CC(C4)CC3C5)nc(N3CCOCC3)nc2c1` (stereo not given): 0.151 (active).
Next, `COc1ccc(-c2nc(CCNC(=O)c3ccc(Br)o3)cs2)cc1`: “inactive”.
With `COc1cccc(CN(C)CC(O)COC(c2ccccc2)c2ccccc2C)c1` (stereo not given), the thallium flux ratio (lower = more inhibition) was 0.146 (active).
On to `CC(=O)Nc1cccc(OCC(=O)/C=C2\N(C)c3ccccc3C2(C)C)c1`, for which the thallium flux ratio (lower = more inhibition) entry is “inactive”.
As for `COc1ccc(Nc2ncnc3sc(-c4ccccc4)cc23)c(OC)c1`, the figure is 0.124 (active).
As for `CC[n+]1cc(C)ccc1/C=C/c1ccc(N(C)C)cc1`, the thallium flux ratio (lower = more inhibition) is 0.106 (active).
As for `C=CCN(C(=O)c1cc(C)cc(C)c1)C1(C(=O)Nc2ccccc2)CCN(C(C)C)CC1`, the entry is “inactive”.
Consider `CCOc1ccccc1Oc1cn[nH]c1-c1ccc(OC)cc1O`, for which the thallium flux ratio (lower = more inhibition) entry is “inactive”.
As for `COc1cc(Cl)c(S(=O)(=O)N2CCN(Cc3ccc4c(c3)OCO4)CC2)cc1Cl`, the entry is “inactive”; as for `O=C(Cn1cc(C(=O)c2cccs2)c2ccccc21)NCc1cccs1`, “inactive”.
Next, `COc1cccc(COc2ccc(N(C)S(=O)(=O)c3ccccc3)cc2)c1`: 0.109 (active); `c1ccc(C(c2ccccc2)N2CCN(Cc3nnnn3C3CCCCC3)CC2)cc1`: 0.129 (active); `Cc1nonc1C1CCCN1C(=O)c1cc(COc2cccc(C(F)(F)F)c2)on1` (stereo not given): “inactive”.
`Cc1cc(C)c(C#N)c(SCc2ccc3c(c2)OCO3)n1`: the thallium flux ratio (lower = more inhibition) is 0.115 (active).
Next, `FC(F)(F)c1cccc(-c2cc3ccccc3nc2N2CCCC2)c1`: 0.127 (active); `COC(=O)c1cc(NC2c3ccccc3C(=O)N2c2ccc(Cl)cn2)cc(C(=O)OC)c1` (stereo not given): “inactive”; `CCOc1ccc(C2c3[nH]c4ccccc4c3CCN2Cc2cccn2-c2ncccn2)cc1` (stereo not given): “inactive”.
For `Cc1ccc(S(=O)(=O)NCc2cn3ccsc3n2)c(C)c1`, the thallium flux ratio (lower = more inhibition) result is “inactive”.
As for `CCCC(=O)Nc1ccc(Cl)c(NC(=O)c2ccc(Br)o2)c1`, the entry is “inactive”; as for `COC(=O)C1=C(C)N(C(C)c2ccccc2)C(=O)/C1=C\c1ccco1` (stereo not given), 0.158 (active).
For the compound `O=C(N/N=C/c1sc(N2CCCCC2)nc1-c1cccs1)c1cccnc1`, the thallium flux ratio (lower = more inhibition) was 0.155 (active).
On to `CCC(C)(C)n1nnnc1C(c1cccs1)N1CCN(c2nc3ccccc3s2)CC1` (stereo not given), for which the thallium flux ratio (lower = more inhibition) is 0.156 (active).
Next, `CSc1cccc(NC(=S)N(C(C)C)C(C)c2ccccn2)c1` (stereo not given): “inactive”; `CC(C)c1cc(C(=O)N/N=C/c2ccoc2)c(O)c(C(C)C)c1`: 0.147 (active); `COc1ccccc1C(c1nnnn1C(C)(C)C)N1CCN(Cc2ccccc2)CC1` (stereo not given): “inactive”.
Next, `COc1cc(/C=C(\C#N)c2nc3ccccc3[nH]2)ccc1O`: 0.0933 (active).
As for `Cc1cccc(NC(=O)c2sc3nc4c(c(-c5ccco5)c3c2N)CCC4)c1`, the entry is “inactive”; as for `N#Cc1nc(Cc2cccc3ccccc23)oc1NCc1ccc2c(c1)OCO2`, 0.152 (active); as for `O=C(Nc1cccc(Cl)c1)Nc1ccccc1NS(=O)(=O)c1cccs1`, 0.131 (active).
Turning to `O=C(Nc1cccc(S(=O)(=O)Nc2ccc(Cl)cc2)c1)c1ccc2c(c1)OCCO2`, the thallium flux ratio (lower = more inhibition) was 0.136 (active).
In the case of `CC(=O)c1ccccc1OCc1ccc(C(=O)c2ccccc2)cc1`, the thallium flux ratio (lower = more inhibition) was 0.103 (active).
As for `O=C(Nc1ccccc1)O/N=C1\CCCCC1c1ccc([N+](=O)[O-])cc1[N+](=O)[O-]` (stereo not given), the entry is “inactive”; as for `CN(CCC(=O)Nc1cc(S(=O)(=O)N(C)C)ccc1Cl)CC(=O)Nc1ccc(F)cc1`, 0.159 (active).
For `CC(NCc1cccs1)C(=O)Nc1cc(Cl)cc(Cl)c1` (stereo not given), the thallium flux ratio (lower = more inhibition) entry was “inactive”.
As for `CSc1nccc(NC(=O)c2ccc(C(C)(C)C)cc2)n1`, the entry is “inactive”.
Next, `COc1ccccc1N1CCN(/N=C\C(Br)=C\c2ccccc2)CC1`: “inactive”; `COC(=O)c1ccc(COC(=O)C2CCN(S(=O)(=O)c3c(Cl)cccc3Cl)CC2)o1`: “inactive”; `COc1ccc(S(=O)(=O)NCCCCOc2ccc(Cl)cc2)cc1`: 0.135 (active).
As for `CCCc1cc(C(=O)N2CCCC(CO)(CCCc3ccccc3)C2)n(C)n1` (stereo not given), the figure is 0.152 (active).
Regarding `COc1cccc(/C=N/Nc2cc(C)nc(-c3ccccc3O)n2)c1O`, the thallium flux ratio (lower = more inhibition) was 0.109 (active).
On to `C=CCN(N=Nc1cccc([N+](=O)[O-])c1)c1cccc([N+](=O)[O-])c1`, for which the thallium flux ratio (lower = more inhibition) entry was “inactive”.
In the case of `Oc1ccc(/C=N/Nc2nc(-c3ccccc3F)nc3ccccc23)c(O)c1`, the thallium flux ratio (lower = more inhibition) is 0.143 (active).
As for `Cc1cc(OCCCCOc2ccc(C#N)cc2)ccc1[N+](=O)[O-]`, the entry is “inactive”; as for `Cc1nc(N2CCN(c3ccccn3)CC2)c2c(C)c(C(=O)Nc3ccc(F)cc3)sc2n1`, “inactive”.
Consider `O=C(NCCc1c[nH]c2ccccc12)c1cccc(Br)c1`, for which the thallium flux ratio (lower = more inhibition) is 0.159 (active).
As for `CC(Oc1cccc(NC(=O)c2cccs2)c1)C(=O)c1ccccc1` (stereo not given), the entry is “inactive”; as for `CC(C(=O)NCC1CCCCC1)N(C)Cc1cccc(Cl)c1` (stereo not given), “inactive”.
As to `Cc1nc2ccccc2cc1OCc1ccc(F)cc1`, the thallium flux ratio (lower = more inhibition) result was “inactive”.
As for `Clc1cccc(-c2nc(NCC3CCCO3)c3ccccc3n2)c1` (stereo not given), the figure is 0.129 (active); as for `Cc1cccc2c1-c1sc(C(=O)NCCCN3CCc4ccccc4C3)cc1CO2`, “inactive”.
Consider `Cc1cccc(C(=O)Nc2ccccc2N2CCN(c3ccc(F)cc3)CC2)c1`, for which the thallium flux ratio (lower = more inhibition) was 0.151 (active).
Next, `CCn1ncc(Br)c1C(=O)Nc1cc(C)ccc1F`: “inactive”; `CCCOc1ccc2c3c(c(=O)oc2c1OCCC)CCC3`: 0.158 (active); `COc1ccccc1NC(=O)CSc1nc2sc(C)c(C)c2c(=O)n1Cc1ccco1`: “inactive”.
Next, `CCc1nc(SCC(=O)NNC(=O)c2ccc(C)cc2)c2ccccc2n1`: “inactive”; `Cc1nc(N2CCOCC2)c2c(C)c(C(=O)Nc3ccc(C(F)(F)F)cc3)sc2n1`: 0.152 (active).
As to `CCc1ccc2nc3sc(C(=O)Nc4nnc(CC)s4)c(N)c3cc2c1`, the thallium flux ratio (lower = more inhibition) is 0.108 (active).
Next, `COc1cccc(C(=O)NCCSc2ccc(Br)cc2)c1`: “inactive”; `FC(F)(F)c1cccc(NC(=S)Nc2cccc(Cl)c2)c1`: 0.128 (active); `COc1ccc(Cl)cc1NC(=O)C(C)N1CCc2ccccc21` (stereo not given): “inactive”.
As for `COCCNc1cc(-c2ccccc2)nc2cc(-c3cccc(F)c3)nn12`, the figure is 0.13 (active).
As for `CCCCC(=O)Nc1ccccc1N1CCN(c2ccc(F)cc2)CC1`, the entry is “inactive”; as for `S=C(Nc1cccc(Br)c1)N1CCn2cccc2C1c1cccnc1` (stereo not given), “inactive”; as for `O=C(Nc1ccccc1N1CCCC1)c1ccc2ccccc2c1`, 0.131 (active).
For `FC(F)(F)c1cc(-c2ccco2)nc(NCc2ccc(Cl)cc2)n1`, the thallium flux ratio (lower = more inhibition) was 0.148 (active).
As for `O=C(Oc1ccc(Br)cc1C(=S)N1CCOCC1)c1cccc([N+](=O)[O-])c1`, the entry is “inactive”; as for `O=C(CNCCC1=CCCCC1)Nc1ccccc1N1CCCCCC1`, “inactive”; as for `Cc1cc(NC(=O)Nc2ccc(Cl)cc2)n(-c2ccccc2)n1`, “inactive”.
Next, `CN1CCc2ccccc2C1Cc1ccccc1NC(=O)c1sc2ccccc2c1Cl` (stereo not given): 0.143 (active); `C=CCSc1nsc(NC(=O)Nc2cccc(C(C)=O)c2)n1`: “inactive”; `Cc1cccc(C)c1N1CCN(S(=O)(=O)N2CCCCC2)CC1`: 0.156 (active).
Next, `COc1ccc2c(c1)C(c1cccs1)=NNC(c1cccnc1)=N2`: “inactive”; `O=C(CC1NCCc2ccccc21)Nc1cccc(Cl)c1` (stereo not given): “inactive”.
For `N/C(Cc1ccc([N+](=O)[O-])cc1)=N\OC(=O)COc1ccc2ccccc2c1`, the thallium flux ratio (lower = more inhibition) result is “inactive”.
Next, `CCCCCCCCCCCCN1C(=O)CSC1c1cccnc1` (stereo not given): 0.148 (active).
As for `CCN(CC)CCN(C(=O)c1cc(Cl)sc1Cl)c1nc2cc3c(cc2s1)OCO3`, the figure is 0.143 (active).
